Compound activity from PubChem.
A selection: hits, their analogues and other compounds. The true share with any hit is near 2.4%.
CHO-K1 Ca ag – M1 agonist counterscreen hit in parental CHO-K1 cells; Fluo-8 calcium fluorescence; scaled to maximal ATP response, vehicle zero; activation, % at 3 µM; 360,000 tested, 0.48% active; in the data active means activation above about 15%;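 further: untransfected CHO-K1 host cells lacking M1 receptor as counterscreen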
M1 antag – antagonists of human M1 muscarinic receptor; P11229; CHO-K1 hM1, Fluo-8 calcium fluorescence, ACh EC80 antagonist; inhibition, % at 3 µM; 360,000 tested, 1.3% active; AID 588852;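 active means percent inhibition above its own plate's cutoff, namely the mean of that plate's compound wells plus 3 SD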;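 further: peak over basal fluorescence ratio during 140 s after agonist addition; 0% = ACh EC80 plus DMSO and 100% = DMSO alone without agonist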
Target sequence (P11229 whole entry, looked up): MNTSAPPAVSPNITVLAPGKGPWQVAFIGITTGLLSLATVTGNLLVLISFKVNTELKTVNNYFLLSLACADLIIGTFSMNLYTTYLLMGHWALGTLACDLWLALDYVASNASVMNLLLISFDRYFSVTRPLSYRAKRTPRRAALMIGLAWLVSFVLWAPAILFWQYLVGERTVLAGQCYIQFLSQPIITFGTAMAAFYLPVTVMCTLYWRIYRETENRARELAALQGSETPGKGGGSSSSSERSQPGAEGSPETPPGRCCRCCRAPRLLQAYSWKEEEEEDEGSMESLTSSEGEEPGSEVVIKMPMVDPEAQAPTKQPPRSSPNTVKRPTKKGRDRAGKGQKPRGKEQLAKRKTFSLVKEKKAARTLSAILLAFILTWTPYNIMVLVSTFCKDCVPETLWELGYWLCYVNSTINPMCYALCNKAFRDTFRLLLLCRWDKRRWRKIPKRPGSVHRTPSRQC
CHO-K1 Ca antag – counter-screen for M1 antagonists: effect in parental CHO-K1 cells. ATP-induced calcium, Fluo-8 fluorescence. inhibition, % at 3 µM. 360,000 tested, 0.6% active. AID 602250;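 active means inhibition above a per-plate cutoff, the plate's mean sample inhibition plus 3 SD, cut at about 24% in these data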;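 further: 0% = DMSO plus EC80 ATP and 100% = DMSO alone without ATP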
CHRM1 PAM – potentiates human M1 receptor response to acetylcholine. P11229. CHO-K1 hM1, Fluo-8 calcium fluorescence, ACh EC20; 0% = ACh EC20, 100% = maximal ACh. activation, % at 3 µM. 360,000 tested, 0.088% active; in the data active means activation above about 19%, passing the limit was not always enough
M1 ag – human M1 muscarinic receptor agonism; AID 588814; CHO-K1 hM1, Fluo-8 calcium fluorescence, agonist mode; 0% DMSO, 100% acetylcholine EC100; 360,000 tested, 0.33% active; P11229; activation, % at 3 µM;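 active means activation above the run's mean compound activation plus 3 SD, cut at about 16% in these data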;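 further: peak over basal fluorescence ratio within a 140 s kinetic read after compound addition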
CHO-K1 Ca PAM – nonselective activator or artifact in parental CHO-K1 calcium assay; ATP EC20, Fluo-8 calcium fluorescence; 0% at ATP EC20, 100% at ATP max; activation, % at 3 µM; 360,000 tested, 0.02% active; AID 602247;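 active means activation above the run cutoff, the mean activation of all test compounds plus 3 SD, cut at about 40% in these data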;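 further: peak over basal fluorescence ratio in a 140 s read after ATP addition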
* marks the source's active call; other numbers are inactive results.

SMILES	CHO-K1 Ca ag	M1 antag	CHO-K1 Ca antag	CHRM1 PAM	M1 ag	CHO-K1 Ca PAM
c1ccc(C(c2nnnn2C2CCCC2)N2CCCCCC2)nc1 (stereo unspecified)	0	34*	19	-27	-13	-6
O=C1OCCN1C(=O)[C@H]1[C@H](c2ccc(Cl)cc2)C(c2ccccc2)=NN1c1ccccc1	0	26*	-1	-13	-3	-7
Cc1ccc(SC(=O)c2c([N+](=O)[O-])c(C)nn2C)cc1	0	62*	6	-27	-9	-11
c1cncc(-c2nc3ccccc3s2)c1	1	-11	-3	9	-3	17
FC(F)(F)c1cccc(Cc2noc(CN3C[C@@H]4CCC[C@H]3C4)n2)c1	5	1	-10	-2	-5	24
CC(=O)NCCC(=O)N1CCCC(N(C)CCc2ccccc2)C1 (stereo unspecified)	0	45*	1	-20	-9	6
CC(C)(C)c1ccc(C(=O)NC(=S)NNC(=O)COc2ccccc2)cc1	2	4	-4	0	24*	2
Cc1nn(-c2ccccc2)c(C)c1/C=C/C(=O)OC(C)C(=O)Nc1ncc(Cl)cc1Cl (stereo unspecified)	0	-6	-14	3	-9	19
O=C(CN1C(=O)COc2ccccc21)c1ccc(Cl)cc1	0	28	30*	-9	-3	-8
O=C(CSc1cn[nH]n1)Nc1cccc(C(=O)O)c1	0	-6	7	5	1	5
CN(CC(=O)Nc1cccc(S(=O)(=O)N2CCCC2)c1)CC(=O)Nc1ccc(Cl)c(C(F)(F)F)c1	6	26*	32*	-5	-1	-10
Cc1cc(C(=O)COc2ccc(C#N)cc2)c(C)n1CC1CCCO1 (stereo unspecified)	1	-6	10	12	1	-1
COCCN(CC(=O)Nc1cccc(C)c1C)C(=O)c1cc2ccccc2cc1OC	0	-4	6	16	4	-22
CC(C)(C)C(=O)N1CCN(c2ccnc3cc(Cl)ccc23)CC1	1	-10	6	6	-3	-24
COC(=O)c1ccc(NC(=O)Nc2ccc(F)c(Cl)c2)cc1	15*	32*	17	-19	7	3
CN(Cc1nccn1C)C(=O)c1ccc(OC2CCN(CCc3ccccc3)CC2)cc1	0	47*	5	-19	-6	-18
CN1CCS/C1=C/C=C1\SC(=S)N(CC(=O)O)C1=O	26*	7	1	-5	16*	13
C(=C\c1ccccc1)/CN1CCN(C(c2ccnc3ccccc23)c2nnnn2C2CCCC2)CC1 (stereo unspecified)	0	70*	-3	-26	-6	-4
CCOc1ccc(-n2nc3c(=O)n(CCN4CCCCC4)nc(C)c3c2C)cc1	-1	31*	13	-25	-11	-12
CN1CCN(c2ccccc2NC(=O)c2ccccc2F)CC1	2	-12	-14	7	-7	20
CC1(c2ccc(Cl)cc2)NC(=O)N(CC(=O)N2CCc3ccccc32)C1=O (stereo unspecified)	19*	9	-6	2	39*	8
COc1ccc(C2CC(=O)c3cnc(NC(=O)c4ccccc4)nc3C2)c(OC)c1 (stereo unspecified)	0	1	24*	4	-1	-4
Cc1ccc(-c2cn(-c3ccccc3)c3[n+]2CCCS3)cc1	1	40	-11	-22	-4	17
N/C(=N\OC(=O)Cc1ccc(-c2ccccc2)cc1)c1ccccn1	1	-9	9	6	-3	-2
Cn1c(-c2cccc([N+](=O)[O-])c2)cnc1NCc1cccc([N+](=O)[O-])c1	2	19	-17	-18	-5	16
COc1ccccc1NC(=O)CN1CCN(CC(=O)Nc2ccc(OCc3ccccc3)cc2)CC1	1	16*	19	-12	0	-4
Cc1nc(-c2ccccn2)sc1C(=O)O	0	-2	2	8	-5	6
